Experimental data: PubChem BioAssay (NCATS)
A number with no mark means an inactive call. Results filed as inconclusive are left out. A call without a number means that no potency is given here. Calls of active or inactive are those of the source. Unless noted, the call rests on the fitted dose curve; in most records, active means well fitted curve in the direction sought with a large enough effect; inconclusive means small, poorly fitted or top-dose-only effect, or another doubt; inactive means no such curve, though single readings can be large; an effect the other way counts as inactive or inconclusive.

Tests used:
[1] = NS1 protein of Zika virus - qHTS assay to identify small molecule inhibitors in human HEK 293 cells (AID 1347053); further: nearly all actives have a fitted effect of over 55% in size
Method in brief: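 In this cell-based screen, HEK 293 cultures received compound for one hour before Zika MR766 at MOI = 0.5. NS1 was quantified 24 hours later by TR-FRET, normalized to virus-free wells and infected wells.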

[2] = biological target: T1, Tyrosine-protein phosphatase non-receptor type substrate 1 (Homo sapiens) + Leukocyte surface antigen CD47 (Homo sapiens) (UniProt P78324+Q08722); experiment: CD47-SIRPalpha protein protein interaction - LANCE assay qHTS validation (AID 1347057; active means well fitted curve in the direction sought with a large enough effect in the signal ratio, with a control signal flat, not every such curve was filed as active; the % refers to the signal ratio)
Method in brief: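 Inhibition of soluble CD47/SIRPalpha ectodomain association by titrated compounds, measured as 665/615 nm time-resolved FRET ratio after sequential 30 min room-temperature incubations.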

[3] = biological target: T1, Tyrosine-protein phosphatase non-receptor type substrate 1 (Homo sapiens) + Leukocyte surface antigen CD47 (Homo sapiens); experiment: CD47-SIRPalpha protein protein interaction - Alpha assay qHTS validation (AID 1347059);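 further: bead proximity luminescence from CD47 binding SIRPalpha after compound preincubation with SIRPalpha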
Method in brief: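 AlphaScreen signal between CD47-His (12.5 nM) and biotin-SIRPalpha (25 nM) soluble extracellular domains, bead-captured via Ni-NTA and streptavidin. Compounds, in 7-point titrations, met SIRPalpha 30 min before CD47; PBS pH 7.4 with 0.05% IGEPAL.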

[4] = biological target: Parathyroid hormone/parathyroid hormone-related peptide receptor (Homo sapiens) (UniProt Q03431); experiment: qHTS for PTHR1 Agonists: Optimization Screen against the NCGC LOPAC library (AID 1347079);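 further: GloSensor cAMP luminescence in HEK-293 GP2 cells expressing human PTHR1 with IBMX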
Method in brief: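 Signal increase flags agonism. GP2 cells, derived from HEK-293, express human PTHR1 and a GloSensor cAMP construct.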

[5] = system: Zika virus NS2B-NS3 protease (unlinked); experiment: Optimization of GU AMC qHTS for Zika virus inhibitors: Unlinked NS2B-NS3 protease assay (AID 1347151); further: nearly all actives have a fitted effect of over 80% in size; further: potency means the concentration at half of the fitted maximal effect
Method in brief: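 Fluorescence gain (340/450 nm) over 15 min at room temperature, ~20% conversion, gave percent inhibition fitted to a 4-parameter Hill equation; enzyme was unlinked NS2B-NS3 (25 nM final), pH 8.0 Tris buffer.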

[6] = system: Zika virus NS2B-NS3 protease; experiment: Primary screen GU AMC qHTS for Zika virus inhibitors (AID 1347154); further: nearly all actives have a fitted effect of over 70% in size
Method in brief: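 Fluorogenic AMC-substrate cleavage by noncovalent NS2B-NS3 protease complex (25 nM, pH 8.0 Tris buffer with Tween 20) followed for 15 minutes at room temperature (~20% conversion). Percent inhibition from ex340/em450 signal change, fitted by 4-parameter Hill equation.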

[7] = biological target: Lysine-specific demethylase 5B (Homo sapiens) (UniProt Q9UGL1); experiment: Optimization screen for KDM5B Histone Demethylases FDH coupled qHTS against the LOPAC library (AID 1347166); conditions: KDM5B demethylation, FDH-coupled NADH fluorescence (FDH is formaldehyde dehydrogenase); at 57.5 µM (top of the series)
Method in brief: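 KDM5BDeltaAP (200nM final) in 50mM HEPES pH 7.5, 0.01% Tween-20 was preincubated with compound for 10 min at room temperature. A substrate mix of 12.5uM H3K4Me3, 25uM a-ketoglutarate, ascorbate, Fe2+, NAD+ and formaldehyde dehydrogenase was then added. NADH fluorescence (340/450 nm) was read initially and after 30 min.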

[8] = biological target: N-terminal Xaa-Pro-Lys N-methyltransferase 1 (Homo sapiens) (UniProt Q9BV86); experiment: qHTS Assay for Inhibitors of N-terminal methyltransferase 1 (NTMT1): LOPAC validation of the NTMT1 SAHH-coupled ThioGlo3 Assay (AID 1347143);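 further: SAH from peptide methylation measured as thiol fluorescence via SAHH coupling and ThioGlo3; nearly all actives have a fitted effect of over 70% in size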
Method in brief: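 NTMT1 125nM + cpds (various conc.), 1 min RT; add SAM 100uM/SAHH 10uM/ThioGlo3 15uM (addition mix). SAHH-coupled thiol detection, Ex340/Em450, t0 and 30 min RT; signal normalized to background. LOPAC 1280-cpd pilot.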

[9] = system: Zika virus NS2B-NS3 protease (unlinked complex); experiment: Confirmatory screen GU AMC qHTS for Zika virus inhibitors (AID 1347153); further: nearly all actives have a fitted effect of over 70% in size
Method in brief: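 Noncovalent NS2B hydrophilic domain/NS3 protease complex (25 nM) in 10 mM Tris-HCl pH 8.0, 0.01% Tween 20 was preincubated 15 min at room temperature with compounds. Then 10 µM AMC substrate (Km 18.3 µM) was added; fluorescence was read over 15 min and fitted to a 4-parameter Hill equation.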

[10] = Vero cells viability qHTS for Zika virus inhibitors (AID 1347167)
Method in brief: (§1)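 Luminescent ATP readout (CellTiter Glo) after 30 min at 37 degrees C gives viability; cells in DMEM + 4% FBS were treated 24 to 48 hours with compound, following overnight attachment.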

[11] = HepG2 cells viability qHTS for Zika virus inhibitors (AID 1347168)
Method in brief: as §1

Lysine-specific demethylase 5B (Homo sapiens), sequence (Q9UGL1 whole entry, looked up): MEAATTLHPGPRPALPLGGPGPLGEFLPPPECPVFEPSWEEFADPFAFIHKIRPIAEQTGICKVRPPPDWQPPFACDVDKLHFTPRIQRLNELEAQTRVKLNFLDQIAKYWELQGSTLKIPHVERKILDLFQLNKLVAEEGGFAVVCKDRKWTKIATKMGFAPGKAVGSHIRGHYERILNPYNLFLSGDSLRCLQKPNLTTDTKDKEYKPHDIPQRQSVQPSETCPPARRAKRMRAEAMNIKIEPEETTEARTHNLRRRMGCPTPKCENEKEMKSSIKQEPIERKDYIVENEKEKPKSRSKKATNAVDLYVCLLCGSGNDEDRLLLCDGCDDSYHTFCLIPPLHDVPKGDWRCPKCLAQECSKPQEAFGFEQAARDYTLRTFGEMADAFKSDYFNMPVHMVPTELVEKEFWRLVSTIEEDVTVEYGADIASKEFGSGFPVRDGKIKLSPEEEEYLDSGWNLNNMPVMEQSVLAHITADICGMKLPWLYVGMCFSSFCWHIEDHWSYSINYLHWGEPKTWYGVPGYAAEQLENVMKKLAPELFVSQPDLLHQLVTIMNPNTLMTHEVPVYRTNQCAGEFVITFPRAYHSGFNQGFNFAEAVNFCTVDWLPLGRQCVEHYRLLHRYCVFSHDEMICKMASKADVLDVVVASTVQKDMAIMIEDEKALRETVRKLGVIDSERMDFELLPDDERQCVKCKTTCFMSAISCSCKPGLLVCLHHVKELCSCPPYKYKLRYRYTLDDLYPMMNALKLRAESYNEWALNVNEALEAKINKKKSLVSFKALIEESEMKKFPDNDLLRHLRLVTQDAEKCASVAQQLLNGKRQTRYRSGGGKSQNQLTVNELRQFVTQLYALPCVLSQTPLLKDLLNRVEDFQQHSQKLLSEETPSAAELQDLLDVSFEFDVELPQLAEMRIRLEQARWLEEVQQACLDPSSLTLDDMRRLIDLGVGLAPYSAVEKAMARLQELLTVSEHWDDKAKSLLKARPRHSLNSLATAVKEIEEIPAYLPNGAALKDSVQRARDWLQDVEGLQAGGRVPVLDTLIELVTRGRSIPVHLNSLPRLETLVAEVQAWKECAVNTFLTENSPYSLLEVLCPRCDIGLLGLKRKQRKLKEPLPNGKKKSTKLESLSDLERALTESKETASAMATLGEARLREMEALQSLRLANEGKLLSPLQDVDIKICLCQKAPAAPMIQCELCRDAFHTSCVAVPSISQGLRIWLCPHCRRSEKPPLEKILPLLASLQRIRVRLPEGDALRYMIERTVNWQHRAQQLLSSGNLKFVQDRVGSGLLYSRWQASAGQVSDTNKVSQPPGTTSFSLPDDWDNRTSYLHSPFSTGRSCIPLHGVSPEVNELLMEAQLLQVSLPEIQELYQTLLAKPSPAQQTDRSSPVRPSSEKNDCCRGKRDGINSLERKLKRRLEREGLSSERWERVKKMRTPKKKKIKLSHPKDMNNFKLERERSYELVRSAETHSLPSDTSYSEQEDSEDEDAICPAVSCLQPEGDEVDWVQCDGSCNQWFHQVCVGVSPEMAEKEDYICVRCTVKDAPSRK
Parathyroid hormone/parathyroid hormone-related peptide receptor (Homo sapiens), sequence (Q03431 whole entry, looked up): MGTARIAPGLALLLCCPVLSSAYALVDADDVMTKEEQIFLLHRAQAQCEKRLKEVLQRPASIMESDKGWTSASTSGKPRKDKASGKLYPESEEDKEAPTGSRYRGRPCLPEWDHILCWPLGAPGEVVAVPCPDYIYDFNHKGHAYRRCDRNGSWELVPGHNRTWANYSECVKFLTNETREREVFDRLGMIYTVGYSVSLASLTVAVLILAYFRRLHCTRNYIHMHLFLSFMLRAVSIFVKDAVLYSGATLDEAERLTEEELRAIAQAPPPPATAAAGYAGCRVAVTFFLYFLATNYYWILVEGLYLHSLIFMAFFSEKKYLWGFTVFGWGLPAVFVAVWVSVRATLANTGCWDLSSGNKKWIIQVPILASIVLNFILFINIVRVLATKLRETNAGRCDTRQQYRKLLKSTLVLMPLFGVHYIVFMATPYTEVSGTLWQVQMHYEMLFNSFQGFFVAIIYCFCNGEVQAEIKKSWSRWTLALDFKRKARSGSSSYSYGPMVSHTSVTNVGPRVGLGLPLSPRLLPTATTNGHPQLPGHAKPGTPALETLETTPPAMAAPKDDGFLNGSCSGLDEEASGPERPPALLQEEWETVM
N-terminal Xaa-Pro-Lys N-methyltransferase 1 (Homo sapiens), sequence (Q9BV86 whole entry, looked up): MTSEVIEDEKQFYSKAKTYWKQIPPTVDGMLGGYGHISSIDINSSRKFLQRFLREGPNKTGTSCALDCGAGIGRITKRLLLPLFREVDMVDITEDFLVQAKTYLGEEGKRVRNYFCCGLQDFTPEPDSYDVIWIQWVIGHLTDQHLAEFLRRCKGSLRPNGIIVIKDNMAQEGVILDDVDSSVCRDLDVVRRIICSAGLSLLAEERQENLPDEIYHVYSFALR
T1 sequence (P78324 whole entry, looked up, the tested form may be a part): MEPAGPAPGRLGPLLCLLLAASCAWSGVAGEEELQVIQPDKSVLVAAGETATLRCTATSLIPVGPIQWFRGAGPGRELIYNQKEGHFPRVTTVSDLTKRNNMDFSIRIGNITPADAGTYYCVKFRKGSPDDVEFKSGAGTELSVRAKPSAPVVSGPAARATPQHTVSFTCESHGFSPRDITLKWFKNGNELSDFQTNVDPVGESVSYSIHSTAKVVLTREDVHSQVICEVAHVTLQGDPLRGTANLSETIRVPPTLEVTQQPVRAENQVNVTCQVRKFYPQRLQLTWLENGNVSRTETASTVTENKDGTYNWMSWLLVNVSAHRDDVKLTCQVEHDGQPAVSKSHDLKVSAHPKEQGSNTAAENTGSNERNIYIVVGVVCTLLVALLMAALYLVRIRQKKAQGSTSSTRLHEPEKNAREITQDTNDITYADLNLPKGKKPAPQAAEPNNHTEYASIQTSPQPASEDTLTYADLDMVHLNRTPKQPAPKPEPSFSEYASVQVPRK
T1 sequence (Q08722 whole entry, looked up, the tested form may be a part): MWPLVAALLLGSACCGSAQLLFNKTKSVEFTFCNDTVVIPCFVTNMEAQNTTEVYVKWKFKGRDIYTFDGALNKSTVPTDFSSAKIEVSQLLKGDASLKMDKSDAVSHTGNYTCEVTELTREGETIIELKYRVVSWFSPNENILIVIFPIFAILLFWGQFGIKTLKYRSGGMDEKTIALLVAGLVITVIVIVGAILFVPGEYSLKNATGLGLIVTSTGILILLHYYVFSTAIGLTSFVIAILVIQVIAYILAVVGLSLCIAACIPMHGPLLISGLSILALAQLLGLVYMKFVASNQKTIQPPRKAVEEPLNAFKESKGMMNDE

| Compound | Potency [1] | Potency [2] | Potency [3] | Potency [4] | Potency [5] | Potency [6] | activity, negative = inhibition [7] | Potency [8] | Potency [9] | Potency [10] | outcome [11] |
| --- | --- | --- | --- | --- | --- | --- | --- | --- | --- | --- | --- |
| CCCCCC[C@@H]([C@@H](C)O)n1cnc2c(N)ncnc21 | inactive | inactive | inactive | inactive | inactive | inactive | -6.57% |  |  |  |  |
| O=C(OCCN1CCOCC1)C1(c2ccccc2)CCCCC1 | inactive | inactive | inactive | inactive | inactive | inactive | -17.1% |  |  |  |  |
| CCN(c1nc(N)c(C(=O)N=C(N)N)nc1Cl)C(C)C | inactive | inactive | inactive | inactive |  |  | -3.16% | inactive |  |  |  |
| O=C(O)C1=CCCNC1 | inactive | inactive | inactive | inactive | inactive | inactive | -1.96% |  |  |  |  |
| COC(=O)C1=C(C)NC(C)=C([N+](=O)[O-])C1c1ccccc1C(F)(F)F (stereo unspecified) | inactive | inactive | inactive | inactive |  | inactive | -5.36% | inactive |  |  |  |
| N#CC(C#N)=C(N)/C(C#N)=C/c1ccc(O)cc1 | inactive | inactive | inactive | inactive | inactive |  | -9.24% |  |  |  |  |
| CC[C@H](NC(=O)c1c(C)c(-c2ccccc2)nc2ccccc12)c1ccccc1 | inactive | inactive | inactive |  | inactive | inactive | -4.22% | inactive |  |  |  |
| CCN1C(=O)C=CC1=O | inactive | inactive | inactive | inactive | inactive |  | -3.85% |  |  |  |  |
| Cn1c(=O)c2c(nc(/C=C/c3cccc(Cl)c3)n2C)n(C)c1=O | inactive | inactive | inactive | inactive | 11.9 µM (active) |  | -517% (active) |  |  |  |  |
| Cc1cccc(C(=O)NCN2CCN(c3ccccc3C#N)CC2)c1 | inactive | inactive | inactive | inactive | 26.7 µM (active) | inactive |  |  | inactive | inactive | inactive |
| CN1CCC2(CCN3CCc4c(oc5ccccc45)C3C2)N(C)C1=O (stereo unspecified) | inactive | inactive | inactive | inactive |  |  | -3.3% |  |  |  |  |
| C#CC(N)CCC(=O)O (stereo unspecified) | inactive | inactive | inactive | inactive | inactive |  | -0.625% |  |  |  |  |
| C[C@H](NC(=O)/C(C#N)=C/c1ccc(O)c(O)c1)c1ccccc1 | inactive | inactive | inactive | inactive | 2.38 µM (active) |  |  |  |  |  |  |
| CCN(CC)CCCCCCCCOC(=O)c1cc(OC)c(OC)c(OC)c1 | inactive | inactive | inactive | inactive | inactive | inactive | -10.5% |  |  |  |  |
